Source: paper PMC7862700, “An all-to-all approach to the identification of sequence-specific readers for epigenetic DNA modifications on cytosine”

Tests used:
Experiment in all cases: DAPPL (digital affinity profiling via proximity ligation, sequencing); 10 mM Tris-HCl pH 7.5, 50 mM NaCl, 1 mM DTT, 4% glycerol, room temperature, 30 min; GST-TFs on glutathione beads, 16-mer random dsDNA library, 0.1% formaldehyde crosslink after washing; high values mean tight binding
Conditions in all cases: protein: recombinant; tags: N-terminal GST; dsDNA, one strand shown
[1] = molecular target: T1, ERF (Homo sapiens, UniProt P50548 1-548)
T1 sequence: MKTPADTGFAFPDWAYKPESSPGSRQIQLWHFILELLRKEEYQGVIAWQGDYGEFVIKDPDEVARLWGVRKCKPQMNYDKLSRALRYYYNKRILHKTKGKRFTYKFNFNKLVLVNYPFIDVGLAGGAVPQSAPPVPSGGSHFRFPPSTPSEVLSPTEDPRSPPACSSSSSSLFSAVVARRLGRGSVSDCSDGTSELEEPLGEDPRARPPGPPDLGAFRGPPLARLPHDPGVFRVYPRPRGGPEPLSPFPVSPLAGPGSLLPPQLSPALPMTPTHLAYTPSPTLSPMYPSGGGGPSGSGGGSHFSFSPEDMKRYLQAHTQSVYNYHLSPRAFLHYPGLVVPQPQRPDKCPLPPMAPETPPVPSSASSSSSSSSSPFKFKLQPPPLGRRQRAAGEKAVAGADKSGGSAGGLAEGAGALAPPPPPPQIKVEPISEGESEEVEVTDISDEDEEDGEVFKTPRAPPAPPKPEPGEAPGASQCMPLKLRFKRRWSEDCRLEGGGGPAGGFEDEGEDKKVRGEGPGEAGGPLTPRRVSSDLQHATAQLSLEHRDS
Outline: (§1)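 Human transcription factors fused to GST were expressed in yeast, captured on glutathione beads, given DNA barcodes and pooled with a GST-only negative control. Pools were incubated with 200 nmole of a 16-mer random double-stranded DNA library in Tris/NaCl/DTT/glycerol buffer at room temperature for 30 min. They were then washed, crosslinked with 0.1% formaldehyde, proximity-ligated (BsaI/T4 ligase, 1 h, 37 °C), PCR-amplified and sequenced on an Illumina NextSeq500. Binding signal is each 6-mer's read frequency for a factor divided by its frequency for the GST control.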

[2] = molecular target: T2, ETV3L (Homo sapiens, UniProt Q6ZN32 1-361)
T2 sequence: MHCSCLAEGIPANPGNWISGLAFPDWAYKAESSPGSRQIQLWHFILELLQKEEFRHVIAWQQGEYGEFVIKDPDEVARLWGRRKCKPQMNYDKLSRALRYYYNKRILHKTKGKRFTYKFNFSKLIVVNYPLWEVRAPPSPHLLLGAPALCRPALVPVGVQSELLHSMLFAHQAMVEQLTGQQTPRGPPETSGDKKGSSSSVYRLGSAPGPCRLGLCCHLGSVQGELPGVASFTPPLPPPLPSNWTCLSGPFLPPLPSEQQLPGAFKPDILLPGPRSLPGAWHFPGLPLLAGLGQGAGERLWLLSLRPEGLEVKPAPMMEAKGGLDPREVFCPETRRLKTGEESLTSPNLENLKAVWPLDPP
Outline: as §1

[3] = molecular target: T3, ETS2 (Homo sapiens, UniProt P15036 1-469)
T3 sequence: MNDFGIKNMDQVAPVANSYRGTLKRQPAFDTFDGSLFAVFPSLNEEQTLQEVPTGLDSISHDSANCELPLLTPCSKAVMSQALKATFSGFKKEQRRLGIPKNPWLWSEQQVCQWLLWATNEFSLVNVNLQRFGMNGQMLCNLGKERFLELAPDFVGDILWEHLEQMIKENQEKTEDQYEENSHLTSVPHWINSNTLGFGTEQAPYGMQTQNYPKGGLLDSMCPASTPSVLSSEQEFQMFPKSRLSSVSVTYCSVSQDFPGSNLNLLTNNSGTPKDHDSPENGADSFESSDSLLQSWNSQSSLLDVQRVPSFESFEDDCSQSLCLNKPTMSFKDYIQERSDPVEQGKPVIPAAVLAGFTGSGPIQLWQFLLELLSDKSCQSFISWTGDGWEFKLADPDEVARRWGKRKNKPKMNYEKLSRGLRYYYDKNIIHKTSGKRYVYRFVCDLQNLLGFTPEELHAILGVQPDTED
Outline: as §1

[4] = molecular target: T4, SPDEF (Homo sapiens, UniProt O95238 1-335)
T4 sequence: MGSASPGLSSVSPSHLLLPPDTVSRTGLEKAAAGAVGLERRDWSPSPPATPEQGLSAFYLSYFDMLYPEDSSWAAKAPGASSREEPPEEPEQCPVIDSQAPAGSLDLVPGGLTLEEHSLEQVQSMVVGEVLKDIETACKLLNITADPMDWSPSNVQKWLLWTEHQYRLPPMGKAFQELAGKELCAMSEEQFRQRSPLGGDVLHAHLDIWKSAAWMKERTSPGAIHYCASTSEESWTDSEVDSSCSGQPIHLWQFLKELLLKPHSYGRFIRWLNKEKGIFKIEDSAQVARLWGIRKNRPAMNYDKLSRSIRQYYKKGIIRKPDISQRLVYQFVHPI
Outline: as §1

[5] = molecular target: T5, ETV7 (Homo sapiens, UniProt Q9Y603 1-341)
T5 sequence: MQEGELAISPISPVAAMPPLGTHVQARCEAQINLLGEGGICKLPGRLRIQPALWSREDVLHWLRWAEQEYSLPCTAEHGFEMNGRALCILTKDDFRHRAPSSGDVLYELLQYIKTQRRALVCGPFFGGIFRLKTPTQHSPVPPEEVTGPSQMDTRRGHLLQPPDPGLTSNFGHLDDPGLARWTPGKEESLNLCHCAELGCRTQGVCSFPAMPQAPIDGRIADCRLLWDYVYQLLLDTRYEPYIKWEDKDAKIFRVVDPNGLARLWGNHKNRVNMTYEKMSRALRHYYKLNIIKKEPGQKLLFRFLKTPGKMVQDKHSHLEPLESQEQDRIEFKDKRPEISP
Outline: as §1

[6] = molecular target: T6, ELF5 (Homo sapiens, UniProt Q9UKW6-2 1-255)
T6 sequence: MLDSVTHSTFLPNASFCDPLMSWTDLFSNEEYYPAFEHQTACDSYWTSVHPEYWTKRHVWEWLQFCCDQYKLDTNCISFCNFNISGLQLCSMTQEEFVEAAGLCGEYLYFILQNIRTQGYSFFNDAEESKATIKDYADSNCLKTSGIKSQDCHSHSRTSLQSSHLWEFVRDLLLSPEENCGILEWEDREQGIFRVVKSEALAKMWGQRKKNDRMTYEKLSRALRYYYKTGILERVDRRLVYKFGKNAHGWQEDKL
Outline: as §1

[7] = molecular target: T7, ETV3 (Homo sapiens, UniProt P41162-2 1-143)
T7 sequence: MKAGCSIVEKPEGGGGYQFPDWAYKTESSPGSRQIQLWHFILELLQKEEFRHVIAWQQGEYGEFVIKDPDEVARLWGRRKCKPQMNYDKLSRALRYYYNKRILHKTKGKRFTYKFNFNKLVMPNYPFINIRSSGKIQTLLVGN
Outline: as §1

[8] = molecular target: ETV6 (Homo sapiens, UniProt P41212 1-452)
Outline: as §1

ETV6, sequence (P41212 whole entry): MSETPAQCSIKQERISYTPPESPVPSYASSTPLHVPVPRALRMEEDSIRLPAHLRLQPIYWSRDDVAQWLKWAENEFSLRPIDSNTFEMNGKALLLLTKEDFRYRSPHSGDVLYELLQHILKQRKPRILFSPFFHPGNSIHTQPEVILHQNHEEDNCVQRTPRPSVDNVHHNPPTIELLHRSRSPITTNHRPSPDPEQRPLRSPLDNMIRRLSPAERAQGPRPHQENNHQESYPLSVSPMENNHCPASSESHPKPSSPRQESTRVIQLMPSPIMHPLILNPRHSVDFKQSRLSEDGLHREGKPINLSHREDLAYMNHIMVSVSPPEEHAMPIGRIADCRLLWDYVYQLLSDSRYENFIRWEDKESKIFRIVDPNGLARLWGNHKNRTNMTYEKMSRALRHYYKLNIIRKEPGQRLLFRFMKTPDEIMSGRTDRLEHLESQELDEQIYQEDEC

Sequence	binding signal [1]	binding signal [2]	binding signal [3]	binding signal [4]	binding signal [5]	binding signal [6]	binding signal [7]	binding signal [8]
GAAGCT	1.59 fold enrichment (6-mer frequency, TF over GST control)	1.58 fold enrichment (6-mer frequency, TF over GST control)	1.54 fold enrichment (6-mer frequency, TF over GST control)	1.51 fold enrichment (6-mer frequency, TF over GST control)	1.54 fold enrichment (6-mer frequency, TF over GST control)	1.71 fold enrichment (6-mer frequency, TF over GST control)	1.75 fold enrichment (6-mer frequency, TF over GST control)	1.59 fold enrichment (6-mer frequency, TF over GST control)
CTTGAA	1.2 fold enrichment (6-mer frequency, TF over GST control)	1.11 fold enrichment (6-mer frequency, TF over GST control)	1.16 fold enrichment (6-mer frequency, TF over GST control)	1.13 fold enrichment (6-mer frequency, TF over GST control)	1.08 fold enrichment (6-mer frequency, TF over GST control)	1.15 fold enrichment (6-mer frequency, TF over GST control)	1.16 fold enrichment (6-mer frequency, TF over GST control)	1.07 fold enrichment (6-mer frequency, TF over GST control)
CCACAT	1.28 fold enrichment (6-mer frequency, TF over GST control)	1.15 fold enrichment (6-mer frequency, TF over GST control)	1.2 fold enrichment (6-mer frequency, TF over GST control)	1.22 fold enrichment (6-mer frequency, TF over GST control)	1.05 fold enrichment (6-mer frequency, TF over GST control)	1.15 fold enrichment (6-mer frequency, TF over GST control)	1.17 fold enrichment (6-mer frequency, TF over GST control)	1.2 fold enrichment (6-mer frequency, TF over GST control)
CCGGTA	1.4 fold enrichment (6-mer frequency, TF over GST control)	1.46 fold enrichment (6-mer frequency, TF over GST control)	1.54 fold enrichment (6-mer frequency, TF over GST control)	1.96 fold enrichment (6-mer frequency, TF over GST control)	1.35 fold enrichment (6-mer frequency, TF over GST control)	1.83 fold enrichment (6-mer frequency, TF over GST control)	1.68 fold enrichment (6-mer frequency, TF over GST control)	1.65 fold enrichment (6-mer frequency, TF over GST control)
CGACCT	1.47 fold enrichment (6-mer frequency, TF over GST control)	1.75 fold enrichment (6-mer frequency, TF over GST control)	1.41 fold enrichment (6-mer frequency, TF over GST control)	1.44 fold enrichment (6-mer frequency, TF over GST control)	1.54 fold enrichment (6-mer frequency, TF over GST control)	1.58 fold enrichment (6-mer frequency, TF over GST control)	1.53 fold enrichment (6-mer frequency, TF over GST control)	1.5 fold enrichment (6-mer frequency, TF over GST control)
ATTCCC	1.28 fold enrichment (6-mer frequency, TF over GST control)	1.53 fold enrichment (6-mer frequency, TF over GST control)	1.25 fold enrichment (6-mer frequency, TF over GST control)	1.37 fold enrichment (6-mer frequency, TF over GST control)	1.29 fold enrichment (6-mer frequency, TF over GST control)	1.5 fold enrichment (6-mer frequency, TF over GST control)	1.51 fold enrichment (6-mer frequency, TF over GST control)	1.38 fold enrichment (6-mer frequency, TF over GST control)
ATCTGA	1.2 fold enrichment (6-mer frequency, TF over GST control)	1.19 fold enrichment (6-mer frequency, TF over GST control)	1.17 fold enrichment (6-mer frequency, TF over GST control)	1.1 fold enrichment (6-mer frequency, TF over GST control)	1.04 fold enrichment (6-mer frequency, TF over GST control)	1.08 fold enrichment (6-mer frequency, TF over GST control)	1.06 fold enrichment (6-mer frequency, TF over GST control)	1.13 fold enrichment (6-mer frequency, TF over GST control)
CCTTAT	1.41 fold enrichment (6-mer frequency, TF over GST control)	1.46 fold enrichment (6-mer frequency, TF over GST control)	1.41 fold enrichment (6-mer frequency, TF over GST control)	1.71 fold enrichment (6-mer frequency, TF over GST control)	1.49 fold enrichment (6-mer frequency, TF over GST control)	1.73 fold enrichment (6-mer frequency, TF over GST control)	1.39 fold enrichment (6-mer frequency, TF over GST control)	1.42 fold enrichment (6-mer frequency, TF over GST control)
CCTGGT	1.37 fold enrichment (6-mer frequency, TF over GST control)	1.53 fold enrichment (6-mer frequency, TF over GST control)	1.43 fold enrichment (6-mer frequency, TF over GST control)	1.69 fold enrichment (6-mer frequency, TF over GST control)	1.31 fold enrichment (6-mer frequency, TF over GST control)	1.58 fold enrichment (6-mer frequency, TF over GST control)	1.49 fold enrichment (6-mer frequency, TF over GST control)	1.4 fold enrichment (6-mer frequency, TF over GST control)
ACTCAC	1.25 fold enrichment (6-mer frequency, TF over GST control)	1.16 fold enrichment (6-mer frequency, TF over GST control)	1.28 fold enrichment (6-mer frequency, TF over GST control)	1.22 fold enrichment (6-mer frequency, TF over GST control)	1.2 fold enrichment (6-mer frequency, TF over GST control)	1.21 fold enrichment (6-mer frequency, TF over GST control)	1.15 fold enrichment (6-mer frequency, TF over GST control)	1.22 fold enrichment (6-mer frequency, TF over GST control)
GTTTTG	1.25 fold enrichment (6-mer frequency, TF over GST control)	1.16 fold enrichment (6-mer frequency, TF over GST control)	1.1 fold enrichment (6-mer frequency, TF over GST control)	1.24 fold enrichment (6-mer frequency, TF over GST control)	1.13 fold enrichment (6-mer frequency, TF over GST control)	1.13 fold enrichment (6-mer frequency, TF over GST control)	1.13 fold enrichment (6-mer frequency, TF over GST control)	1.15 fold enrichment (6-mer frequency, TF over GST control)
GAAGTG	1.48 fold enrichment (6-mer frequency, TF over GST control)	1.53 fold enrichment (6-mer frequency, TF over GST control)	1.55 fold enrichment (6-mer frequency, TF over GST control)	1.47 fold enrichment (6-mer frequency, TF over GST control)	1.7 fold enrichment (6-mer frequency, TF over GST control)	1.79 fold enrichment (6-mer frequency, TF over GST control)	1.75 fold enrichment (6-mer frequency, TF over GST control)	1.93 fold enrichment (6-mer frequency, TF over GST control)
TGTACA	1.28 fold enrichment (6-mer frequency, TF over GST control)	1.23 fold enrichment (6-mer frequency, TF over GST control)	1.24 fold enrichment (6-mer frequency, TF over GST control)	1.67 fold enrichment (6-mer frequency, TF over GST control)	1.36 fold enrichment (6-mer frequency, TF over GST control)	1.12 fold enrichment (6-mer frequency, TF over GST control)	1.17 fold enrichment (6-mer frequency, TF over GST control)	1.29 fold enrichment (6-mer frequency, TF over GST control)
GAAATT	1.36 fold enrichment (6-mer frequency, TF over GST control)	1.34 fold enrichment (6-mer frequency, TF over GST control)	1.35 fold enrichment (6-mer frequency, TF over GST control)	1.25 fold enrichment (6-mer frequency, TF over GST control)	1.2 fold enrichment (6-mer frequency, TF over GST control)	1.51 fold enrichment (6-mer frequency, TF over GST control)	1.32 fold enrichment (6-mer frequency, TF over GST control)	1.41 fold enrichment (6-mer frequency, TF over GST control)
CTTTCG	1.23 fold enrichment (6-mer frequency, TF over GST control)	1.29 fold enrichment (6-mer frequency, TF over GST control)	1.32 fold enrichment (6-mer frequency, TF over GST control)	1.22 fold enrichment (6-mer frequency, TF over GST control)	1.3 fold enrichment (6-mer frequency, TF over GST control)	1.26 fold enrichment (6-mer frequency, TF over GST control)	1.16 fold enrichment (6-mer frequency, TF over GST control)	1.23 fold enrichment (6-mer frequency, TF over GST control)
